Assay results reported in PubChem BioAssay (NCI).
Compounds without any hit were thinned out: in the full panel of roughly 83,000, 20% have a hit.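 Negative percent growth values reflect cell death: -40 means 40% of the cells present at the start died, and -100 means all died.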 Unmarked numbers belong to inactive results. The source made the active and inactive calls. The calls were made as follows: active = growth percent below 10; inactive = the rest.

What was measured:
Test in all cases: NCI-60 one-dose screen, 48 h (100 = growth as untreated, 0 = no growth, -100 = all killed)
Details in all cases: 10 µM unless noted
HCT-15 colon = tested on: HCT-15 colon
HT29 colon = tested on: HT29 colon
SNB-75 CNS = tested on: SNB-75 CNS
SNB-19 CNS = tested on: SNB-19 CNS
U251 CNS = tested on: U251 CNS
PC-3 prostate = tested on: PC-3 prostate
SK-MEL-5 melanoma = tested on: SK-MEL-5 melanoma
UACC-62 melanoma = tested on: UACC-62 melanoma
LOX IMVI melanoma = tested on: LOX IMVI melanoma
SK-MEL-28 melanoma = tested on: SK-MEL-28 melanoma
SK-MEL-2 melanoma = tested on: SK-MEL-2 melanoma
SN12C renal = tested on: SN12C renal
UO-31 renal = tested on: UO-31 renal
TK-10 renal = tested on: TK-10 renal
ACHN renal = tested on: ACHN renal
CAKI-1 renal = tested on: CAKI-1 renal
A498 renal = tested on: A498 renal
CCRF-CEM leukemia = tested on: CCRF-CEM leukemia
MOLT-4 leukemia = tested on: MOLT-4 leukemia
EKVX NSCLC = tested on: EKVX NSCLC

CCOC(=O)C(CC(c1ccccc1)N1CCCCC1)[N+](=O)[O-] (centres undefined)
growth (HCT-15 colon): 74.9% | growth (HT29 colon): 95.4% | growth (SNB-75 CNS): 86% | growth (SNB-19 CNS): 89.5% | growth (U251 CNS): 73.7% | growth (PC-3 prostate): 67.2% | growth (SK-MEL-5 melanoma): 91.2% | growth (UACC-62 melanoma): 59.9% | growth (LOX IMVI melanoma): 63.8% | growth (SK-MEL-28 melanoma): 98.8% | growth (SK-MEL-2 melanoma): 88.5% | growth (SN12C renal): 76.9% | growth (UO-31 renal): 46.2% | growth (TK-10 renal): 112% | growth (ACHN renal): 72.6% | growth (CAKI-1 renal): 103% | growth (A498 renal): 88.4% | growth (CCRF-CEM leukemia): 49.5% | growth (MOLT-4 leukemia): 63.7%

Cc1ccccc1-n1nnc(C(=O)Nc2ccc(-c3ccccc3)cn2)c1C
growth (HCT-15 colon): 39.8% [50 µM] | growth (HT29 colon): 28.1% [50 µM] | growth (SNB-75 CNS): 83.6% [50 µM] | growth (SNB-19 CNS): 62.6% [50 µM] | growth (U251 CNS): 64.9% [50 µM] | growth (PC-3 prostate): 40.5% [50 µM] | growth (SK-MEL-5 melanoma): -41.8% [50 µM] (active) | growth (UACC-62 melanoma): 45.6% [50 µM] | growth (LOX IMVI melanoma): 48.1% [50 µM] | growth (SK-MEL-28 melanoma): 56.8% [50 µM] | growth (SK-MEL-2 melanoma): 42% [50 µM] | growth (EKVX NSCLC): 34.8% [50 µM] | growth (SN12C renal): 64.4% [50 µM] | growth (ACHN renal): 46% [50 µM] | growth (CAKI-1 renal): 31.1% [50 µM] | growth (A498 renal): 61.2% [50 µM] | growth (CCRF-CEM leukemia): 51.8% [50 µM] | growth (MOLT-4 leukemia): 8.31% [50 µM] (active)

CN1CCN(c2ccc3nc(-c4ccc5nc(-c6ccc(C(F)(F)F)cc6)[nH]c5c4)[nH]c3c2)CC1
growth (HCT-15 colon): 80.4% | growth (HT29 colon): 29.2% | growth (SNB-75 CNS): 29.6% | growth (SNB-19 CNS): 74.2% | growth (U251 CNS): 34.7% | growth (PC-3 prostate): 30.2% | growth (SK-MEL-5 melanoma): 44.2% | growth (UACC-62 melanoma): 67.5% | growth (LOX IMVI melanoma): -85.8% (active) | growth (SK-MEL-28 melanoma): 63.2% | growth (SK-MEL-2 melanoma): 103% | growth (EKVX NSCLC): 81.6% | growth (SN12C renal): 80.3% | growth (TK-10 renal): 101% | growth (ACHN renal): 55.6% | growth (CAKI-1 renal): 43% | growth (CCRF-CEM leukemia): 21.2% | growth (MOLT-4 leukemia): 47.2%

CCCCCn1c(=N)n(CC(O)COc2cccc(C)c2)c2ccccc21 (centres undefined)
growth (HCT-15 colon): 11.1% | growth (HT29 colon): 72.7% | growth (SNB-75 CNS): 2.13% (active) | growth (SNB-19 CNS): 20% | growth (U251 CNS): 1.64% (active) | growth (PC-3 prostate): 7.46% (active) | growth (SK-MEL-5 melanoma): -73.3% (active) | growth (UACC-62 melanoma): 25.7% | growth (LOX IMVI melanoma): 13.7% | growth (SK-MEL-28 melanoma): 31.2% | growth (SK-MEL-2 melanoma): -34.1% (active) | growth (SN12C renal): 12% | growth (UO-31 renal): 0.645% (active) | growth (TK-10 renal): 21.4% | growth (ACHN renal): 10.7% | growth (CAKI-1 renal): 7.06% (active) | growth (A498 renal): -3.77% (active) | growth (CCRF-CEM leukemia): 8.45% (active) | growth (MOLT-4 leukemia): 1.95% (active)

COc1cccc(Nc2nc(NCCO)c3ccccc3n2)c1
growth (HCT-15 colon): 88.6% | growth (HT29 colon): 100% | growth (SNB-75 CNS): 63.7% | growth (SNB-19 CNS): 76.9% | growth (U251 CNS): 73.7% | growth (PC-3 prostate): 24.4% | growth (SK-MEL-5 melanoma): 78.2% | growth (UACC-62 melanoma): 67.1% | growth (LOX IMVI melanoma): 75% | growth (SK-MEL-28 melanoma): 91.7% | growth (SK-MEL-2 melanoma): 103% | growth (SN12C renal): 81.6% | growth (UO-31 renal): 74.4% | growth (TK-10 renal): 106% | growth (ACHN renal): 79.7% | growth (CAKI-1 renal): 70.6% | growth (A498 renal): 43.8% | growth (CCRF-CEM leukemia): 22.4% | growth (MOLT-4 leukemia): 48.1%

Cc1ccc(S(=O)(=O)N2CCc3ccc(O)c4c3C2Cc2ccc3c(c2-4)OCO3)cc1 (centres undefined)
growth (HCT-15 colon): 30.6% | growth (HT29 colon): 52.3% | growth (SNB-75 CNS): 5.09% (active) | growth (SNB-19 CNS): 52.3% | growth (U251 CNS): 12.7% | growth (PC-3 prostate): 26.8% | growth (SK-MEL-5 melanoma): 25.9% | growth (UACC-62 melanoma): 22.1% | growth (LOX IMVI melanoma): 35.6% | growth (SK-MEL-28 melanoma): 44.4% | growth (EKVX NSCLC): 49.3% | growth (SN12C renal): 39.5% | growth (UO-31 renal): 30.4% | growth (TK-10 renal): 32.6% | growth (ACHN renal): 44.9% | growth (CAKI-1 renal): 32% | growth (A498 renal): 35.6% | growth (CCRF-CEM leukemia): -11.9% (active) | growth (MOLT-4 leukemia): 10.9%

CCC(C)[C@H]1O[C@]2(CC[C@@H]1C)C[C@@H]1C[C@@H](C/C=C(\C)[C@@H](OC3C[C@H](OC)C(O[C@H]4C[C@H](OC)[C@@H](O)[C@H](C)O4)[C@H](C)O3)[C@@H](C)/C=C/C=C3\CO[C@@H]4[C@H](O)C(C)=C[C@@H](C(=O)O1)[C@]34O)O2 (some centres undefined)
growth (HCT-15 colon): 8.26% (active) | growth (HT29 colon): 4.41% (active) | growth (SNB-75 CNS): -0.276% (active) | growth (SNB-19 CNS): 33.1% | growth (U251 CNS): 31.5% | growth (PC-3 prostate): 1.52% (active) | growth (SK-MEL-5 melanoma): -85.4% (active) | growth (UACC-62 melanoma): 18.4% | growth (LOX IMVI melanoma): -83.1% (active) | growth (SK-MEL-28 melanoma): -16.6% (active) | growth (EKVX NSCLC): 4.67% (active) | growth (SN12C renal): 14.6% | growth (UO-31 renal): 9.45% (active) | growth (TK-10 renal): 30.2% | growth (ACHN renal): -66.3% (active) | growth (CAKI-1 renal): -15.1% (active) | growth (A498 renal): -23.7% (active) | growth (CCRF-CEM leukemia): 25.9%

C=C1CC[C@@H]2[C@@](C)(CCC[C@]2(C)C(=O)O)[C@@H]1CC[C@H](CO)CCO
growth (HCT-15 colon): 108% | growth (HT29 colon): 104% | growth (SNB-75 CNS): 94.8% | growth (SNB-19 CNS): 101% | growth (U251 CNS): 102% | growth (PC-3 prostate): 99.7% | growth (SK-MEL-5 melanoma): 112% | growth (UACC-62 melanoma): 99.2% | growth (LOX IMVI melanoma): 99.1% | growth (SK-MEL-28 melanoma): 105% | growth (EKVX NSCLC): 108% | growth (SN12C renal): 103% | growth (UO-31 renal): 79.5% | growth (TK-10 renal): 99.4% | growth (ACHN renal): 106% | growth (CAKI-1 renal): 101% | growth (A498 renal): 107% | growth (CCRF-CEM leukemia): 102% | growth (MOLT-4 leukemia): 88.2%

Nc1cc2[nH]c(=O)c3ccccc3c2cc1Br
growth (HCT-15 colon): 52.6% | growth (HT29 colon): 111% | growth (SNB-75 CNS): 57% | growth (SNB-19 CNS): 93.6% | growth (U251 CNS): 84% | growth (PC-3 prostate): 81.5% | growth (SK-MEL-5 melanoma): 67.2% | growth (UACC-62 melanoma): 80.7% | growth (LOX IMVI melanoma): 74.5% | growth (SK-MEL-28 melanoma): 97.8% | growth (EKVX NSCLC): 44.7% | growth (SN12C renal): 72.8% | growth (UO-31 renal): 41.2% | growth (TK-10 renal): 45.2% | growth (ACHN renal): 93.9% | growth (CAKI-1 renal): 54.3% | growth (A498 renal): 37.7% | growth (CCRF-CEM leukemia): 81.2% | growth (MOLT-4 leukemia): 87.3%

COc1c(O)c2c3c(c1OC)-c1ccccc1CC3N(S(=O)(=O)c1ccc(C)cc1)CC2 (centres undefined)
growth (HCT-15 colon): 37.3% | growth (HT29 colon): 121% | growth (SNB-75 CNS): 22.8% | growth (SNB-19 CNS): 61.6% | growth (U251 CNS): 22.5% | growth (PC-3 prostate): 48.5% | growth (SK-MEL-5 melanoma): 21.8% | growth (UACC-62 melanoma): 58% | growth (LOX IMVI melanoma): 51.7% | growth (SK-MEL-28 melanoma): 53.2% | growth (EKVX NSCLC): 106% | growth (SN12C renal): 50% | growth (UO-31 renal): 48% | growth (TK-10 renal): 83.4% | growth (ACHN renal): 50% | growth (CAKI-1 renal): 51.1% | growth (A498 renal): 88.3% | growth (CCRF-CEM leukemia): 1.29% (active) | growth (MOLT-4 leukemia): 30.7%

CC1CCCCN1S(=O)(=O)c1ccc(CN=C=S)cc1 (centres undefined)
growth (HCT-15 colon): 19.2% | growth (HT29 colon): 50.5% | growth (SNB-75 CNS): 69.3% | growth (SNB-19 CNS): 77.9% | growth (U251 CNS): 68.8% | growth (PC-3 prostate): 74.4% | growth (SK-MEL-5 melanoma): 91.5% | growth (UACC-62 melanoma): 84.5% | growth (LOX IMVI melanoma): 3.54% (active) | growth (SK-MEL-28 melanoma): 88.5% | growth (EKVX NSCLC): 99.2% | growth (SN12C renal): 66.1% | growth (UO-31 renal): 54% | growth (TK-10 renal): 64.4% | growth (ACHN renal): 4.78% (active) | growth (CAKI-1 renal): 51.2% | growth (A498 renal): 79% | growth (CCRF-CEM leukemia): 39.2%

COc1cccc(OC)c1OC(=O)c1ccccc1
growth (HCT-15 colon): 109% | growth (HT29 colon): 107% | growth (SNB-75 CNS): 82.5% | growth (SNB-19 CNS): 104% | growth (U251 CNS): 94.8% | growth (PC-3 prostate): 106% | growth (SK-MEL-5 melanoma): 96% | growth (UACC-62 melanoma): 97.1% | growth (LOX IMVI melanoma): 92.7% | growth (SK-MEL-28 melanoma): 98.2% | growth (EKVX NSCLC): 95.8% | growth (SN12C renal): 91.2% | growth (UO-31 renal): 77.5% | growth (TK-10 renal): 114% | growth (ACHN renal): 107% | growth (CAKI-1 renal): 88.4% | growth (A498 renal): 85.6% | growth (CCRF-CEM leukemia): 92.7% | growth (MOLT-4 leukemia): 107%
